Laboratory results taken from PubChem BioAssay (NCI).
Compounds without any hit were thinned out: in the full panel of roughly 83,000, 20% have a hit.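 Interpretation: 100, growth as untreated; towards 0, rising growth inhibition; 0, no net growth; 0 to -100, cell death. Compounds scoring below 10 were considered active.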 Unmarked numbers belong to inactive results. The source made the active and inactive calls.

Columns and labels:
Assay in all cases: NCI-60 one-dose screen, 48 h (100 = growth as untreated, 0 = no growth, -100 = all killed)
Settings in all cases: 10 µM unless noted
NCI-H23 lung = test system: NCI-H23 lung
NCI-H226 lung = test system: NCI-H226 lung
NCI-H322M lung = test system: NCI-H322M lung
HOP-62 NSCLC = test system: HOP-62 NSCLC
NCI-H460 lung = test system: NCI-H460 lung
HOP-92 NSCLC = test system: HOP-92 NSCLC
NCI-H522 lung = test system: NCI-H522 lung
A549/ATCC NSCLC = test system: A549/ATCC NSCLC
786-0 renal = test system: 786-0 renal
COLO 205 colon = test system: COLO 205 colon

| Compound | growth (NCI-H23 lung) | growth (NCI-H226 lung) | growth (NCI-H322M lung) | growth (HOP-62 NSCLC) | growth (NCI-H460 lung) | growth (HOP-92 NSCLC) | growth (NCI-H522 lung) | growth (A549/ATCC NSCLC) | growth (786-0 renal) | growth (COLO 205 colon) |
| --- | --- | --- | --- | --- | --- | --- | --- | --- | --- | --- |
| O=C1Nc2ccccc2C12CC(c1ccc(Cl)cc1)=NN2 (stereo not given) | 101% | 86.6% | 110% | 104% | 97.9% | 74.3% | 90.1% | 82.2% | 100% | 108% |
| CCCCNC(=O)NS(=O)(=O)c1ccc(N2N=C(c3cc(C)ccc3C)CC2c2cc(OC)c(OC)c(OC)c2)cc1 (stereo not given) | -26.1% (active) | 75.2% | 66.7% | 53.8% | 57.5% | 62.4% | 53.7% | 32.6% | 47.9% | 44.7% |
| CC(=O)C1=C(O)C=C2Oc3c(C(=O)/C=C/c4c(Cl)cccc4Cl)c(O)c(C)c(O)c3[C@]2(C)C1=O | -37.9% (active) | -41.2% (active) | -25.9% (active) | -48.6% (active) | 0.581% (active) | -24.9% (active) | -30.4% (active) | -46.1% (active) | -39.3% (active) | -59.1% (active) |
| CC(=O)C1=C(O)C=C2Oc3c(C(=O)/C=C/c4ccccc4)c(O)c(C)c(O)c3[C@]2(C)C1=O | 42.4% | 53.9% | 31.5% | 37.3% | 40.9% | 15.5% | 21.6% | 15% | 30.7% | 40.4% |
| O=C(/C=C/c1ccc(Cl)cc1)/C=C/c1cc2ccccc2[nH]c1=O | 68% | 93.5% | 105% | 39.4% | 94.4% | 92.5% | 46.4% | 46.5% | 88.5% | 40.8% |
| COc1ccc(-n2cc(-c3ccccc3)c3c(SCC(=O)N/N=C/c4ccc([N+](=O)[O-])cc4)ncnc32)cc1 | 88.9% | 84.2% | 106% | 100% | 113% | 98.3% | 91.5% | 105% | 95.3% | 109% |
| NC(=S)N/N=C/c1ccc(OCc2ccccc2)cc1 | 84% | 61.1% | 79.9% | 93.8% | 86.7% | 48.5% | -24.1% (active) | 68.4% | 41.7% | 56.9% |
| CCOC(=O)c1cnc2cc(Cl)c(F)cc2c1Nc1cccc(NS(C)(=O)=O)c1 | 80.8% | 96.4% | 96.3% | 95.9% | 110% | 67.6% | 93% | 112% | 95.6% | 124% |
| CC(=O)N1CC(Nc2ccc(OC(F)(F)F)cc2)=CC1=O | 56.8% | 67.5% | 43.3% | 30.2% | 20.6% | 50% | 29.3% | 38.9% | 53.6% | 4.8% (active) |
| CC(=O)OCC(=O)C1CCC=CC1OC(C)=O (stereo not given) | 97.7% | 92.6% | 88.8% | 86.3% | 108% | 98.9% | 75.1% | 94.4% | 99.2% | 110% |
| O=C1c2cccnc2C(=O)c2c1c(C(=O)OCCN1CCCCC1)c1ccccn21 | -53.2% (active) | -15.3% (active) | -81.7% (active) | -34.5% (active) | -16.7% (active) | 12.5% | -64.5% (active) | -46.6% (active) | -45.9% (active) | -70.3% (active) |
| CCN(CC)CC(O)CNc1c2ccc([N+](=O)[O-])cc2nc2cc(OC)c(OC)cc12 (stereo not given) | -27.2% (active) | -39.1% (active) | -43.5% (active) | -51% (active) | -49.6% (active) | -57.4% (active) | -65.6% (active) | -22% (active) | -8.36% (active) | -71% (active) |
